This passage reports composite z-score and z-score results from PubChem BioAssay.

Active and inactive are the calls of the source.

The nature of test [1]: compounds binding Alexa647 anti-His antibody – biochemical, small-molecule microarray, 635 nm fluorescence, artefact control for SMM control protein annotation, primary screen (AID 1128).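 Further: score merges feature fluorescence with signal-to-noise for each printed compound spot.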 Conditions: higher = more signal.
Test [2] has as its system Human papillomavirus type 1a E7 protein (residues 1-88). Kind of test: HPV1a E7 small-molecule binders, primary screen, biochemical, small-molecule microarray, residues 1-88, 635 nm (AID 1129). Conditions: small-molecule microarray binding, fluorescence 635 nm; higher = more signal.
In test [3] the target is Focal adhesion kinase 1 (Homo sapiens) (UniProt Q05397). Kind of test: PTK2 protein binding on printed compound slides – biochemical, small-molecule microarray, 635/667 nm fluorescence, BSA, DTT, primary screen (AID 1130).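 Further: composite of spot emission at 667 nm and signal to noise over triplicate slides.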 Conditions: 635 nm fluorescence, higher = more signal.
Chain of Focal adhesion kinase 1 (Homo sapiens) (Q05397 whole entry, looked up): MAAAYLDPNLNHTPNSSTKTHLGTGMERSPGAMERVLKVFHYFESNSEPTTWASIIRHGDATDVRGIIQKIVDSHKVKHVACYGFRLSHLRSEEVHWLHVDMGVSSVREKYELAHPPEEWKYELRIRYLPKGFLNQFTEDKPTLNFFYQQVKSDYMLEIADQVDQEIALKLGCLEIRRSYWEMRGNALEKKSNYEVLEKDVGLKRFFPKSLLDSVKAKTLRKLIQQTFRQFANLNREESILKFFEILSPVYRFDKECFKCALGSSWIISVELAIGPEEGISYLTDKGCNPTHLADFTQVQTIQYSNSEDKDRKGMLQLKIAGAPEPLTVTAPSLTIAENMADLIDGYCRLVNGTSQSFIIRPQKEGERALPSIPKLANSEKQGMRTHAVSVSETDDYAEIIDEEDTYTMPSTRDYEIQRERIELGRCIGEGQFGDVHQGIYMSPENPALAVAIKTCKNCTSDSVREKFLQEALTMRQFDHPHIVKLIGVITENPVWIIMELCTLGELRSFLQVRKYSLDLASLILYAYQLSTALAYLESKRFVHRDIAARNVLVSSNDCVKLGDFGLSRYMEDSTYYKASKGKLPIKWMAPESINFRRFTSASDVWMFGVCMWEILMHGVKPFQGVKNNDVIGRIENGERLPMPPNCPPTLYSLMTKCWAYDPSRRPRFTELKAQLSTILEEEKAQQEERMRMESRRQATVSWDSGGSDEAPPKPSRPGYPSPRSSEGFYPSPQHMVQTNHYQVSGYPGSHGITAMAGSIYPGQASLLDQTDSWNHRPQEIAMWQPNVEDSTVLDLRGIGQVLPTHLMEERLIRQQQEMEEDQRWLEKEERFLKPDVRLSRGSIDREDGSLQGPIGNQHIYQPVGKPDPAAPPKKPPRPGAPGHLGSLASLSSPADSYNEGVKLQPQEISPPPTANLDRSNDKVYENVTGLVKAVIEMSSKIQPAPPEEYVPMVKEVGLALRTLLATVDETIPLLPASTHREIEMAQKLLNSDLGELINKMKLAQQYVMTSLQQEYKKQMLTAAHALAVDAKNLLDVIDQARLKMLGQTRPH
The subject of test [4] is Fibrinogen (Alexa647-labelled). Kind of test: Alexa647-fibrinogen binding to printed small molecules – biochemical, small-molecule microarray, 635/667 nm fluorescence, artefact control for SMM control-protein annotation, profiling panel (AID 1131).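 Further: z-score merges 667 nm fluorescence with per-spot signal-to-noise over triplicate slides.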 Conditions: fibrinogen-A647 binding fluorescence, higher = more signal.
The target of test [5] is Follistatin (Homo sapiens) (UniProt P19883). Kind of test: FST protein binding to printed compounds – biochemical, small-molecule microarray, 635/667 nm fluorescence, primary screen (AID 1132). Conditions: 635 nm fluorescence, higher = more signal.
Chain of Follistatin (Homo sapiens) (P19883 whole entry, looked up): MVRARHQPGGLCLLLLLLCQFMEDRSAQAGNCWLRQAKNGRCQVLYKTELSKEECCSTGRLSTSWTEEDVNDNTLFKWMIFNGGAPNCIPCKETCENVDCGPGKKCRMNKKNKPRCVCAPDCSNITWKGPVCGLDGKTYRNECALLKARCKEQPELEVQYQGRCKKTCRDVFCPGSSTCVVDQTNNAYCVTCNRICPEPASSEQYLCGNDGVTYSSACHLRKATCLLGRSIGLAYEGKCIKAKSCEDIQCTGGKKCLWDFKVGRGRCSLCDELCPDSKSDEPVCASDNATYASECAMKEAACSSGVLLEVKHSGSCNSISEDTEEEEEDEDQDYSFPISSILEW
Test [6] addresses Fibroblast growth factor 2 (Homo sapiens) (UniProt P09038). Kind of test: basic fibroblast growth factor binding to printed compounds – biochemical, small-molecule microarray, 635/667 nm fluorescence, primary screen (AID 1133). Conditions: FGF2, fluorescence 635/667, higher = more signal.
Test [7] can be described thus: JC-1 mitochondrial potential readout, lung cancer cells – cell-based, A549, JC-1 fluorescence, basal, 24 h, 100 nL, profiling panel (AID 1138).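 Further: A549 lung adenocarcinoma cells under basal conditions with no added stimulus; test concentration not given here.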 Conditions: higher = more signal.
The subject of the next test is Lefty1. Kind of test: Lefty1 protein binding to printed compounds – biochemical, small-molecule microarray, 635/667 nm fluorescence, primary screen (AID 1139). Conditions: fluorescence 635/667, higher = more signal.
The subject of test [8] is wheat germ agglutinin (Triticum aestivum), Alexa647-labelled. Kind of test: Alexa647-WGA lectin binding to printed small molecules – biochemical, small-molecule microarray, 635/667 nm fluorescence, artefact control for SMM control-protein annotation, profiling panel (AID 1140).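 Further: score merges 667 nm feature emission with signal to noise over triplicate slides.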 Conditions: WGA-A647 binding, 635 nm fluorescence, higher = more signal.
Test [9] has as its target Luciferin 4-monooxygenase (Photinus pyralis) (UniProt P08659). Kind of test: inhibition of purified Photinus pyralis luciferase – biochemical, luminescence, purified enzyme, 2006 set, primary screen (AID 1141).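 Further: cell-free assay with purified firefly luciferase at 100 ng per well in PBS; test concentration not given here.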 Conditions: purified firefly luciferase, SteadyGlo luminescence, 30 min; higher = more signal, called active from +8 up or from −8 down.

Chain of Luciferin 4-monooxygenase (Photinus pyralis) (P08659 whole entry, looked up): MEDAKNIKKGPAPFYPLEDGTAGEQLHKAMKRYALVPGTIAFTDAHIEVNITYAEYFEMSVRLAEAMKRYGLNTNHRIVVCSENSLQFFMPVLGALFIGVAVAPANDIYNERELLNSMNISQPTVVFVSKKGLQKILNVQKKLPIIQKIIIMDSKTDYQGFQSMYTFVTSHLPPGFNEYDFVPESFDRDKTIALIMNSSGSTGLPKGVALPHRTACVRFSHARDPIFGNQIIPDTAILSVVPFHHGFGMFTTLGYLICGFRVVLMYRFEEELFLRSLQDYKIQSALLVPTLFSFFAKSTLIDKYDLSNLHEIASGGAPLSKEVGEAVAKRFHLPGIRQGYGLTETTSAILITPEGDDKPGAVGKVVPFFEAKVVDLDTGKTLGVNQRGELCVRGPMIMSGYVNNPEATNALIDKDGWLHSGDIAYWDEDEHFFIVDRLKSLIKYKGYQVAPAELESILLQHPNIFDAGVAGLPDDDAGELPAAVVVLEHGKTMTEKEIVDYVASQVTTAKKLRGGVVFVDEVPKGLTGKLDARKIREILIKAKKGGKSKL
Chain of Fibroblast growth factor 2 (Homo sapiens) (P09038 whole entry, looked up): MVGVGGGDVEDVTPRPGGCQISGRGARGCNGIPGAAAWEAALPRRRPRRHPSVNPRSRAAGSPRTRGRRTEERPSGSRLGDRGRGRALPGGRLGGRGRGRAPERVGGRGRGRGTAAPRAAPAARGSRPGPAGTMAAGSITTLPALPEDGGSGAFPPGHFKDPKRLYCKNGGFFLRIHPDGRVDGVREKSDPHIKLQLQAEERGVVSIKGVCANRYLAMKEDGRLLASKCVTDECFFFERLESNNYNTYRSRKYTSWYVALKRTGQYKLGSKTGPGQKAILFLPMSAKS

Take `C=C(COC)C(=O)CC[C@H](OC(C)=O)c1cccc(OCCO)c1`: the composite z-score was -0.704 in test [1]; -0.586 in [2]; -0.138 in test [3]; -0.708 in test [4]; 1.2 in test [5]; 1.49 in test [6]. In addition, the values for the composite z-score (in the test on Lefty1; in [8]) were -0.332 and -1.16, respectively. The results for the z-score in test [7] and in test [9] were -0.37 and -0.679 (inactive), respectively.

On to `CCCCC=C[C@@H](NC(=O)c1cccs1)c1ccccc1`, for which the composite z-score in test [1] was 0.813; in test [2], 0.837; in test [3] it was 0.351; in test [4], 0.983; in test [5] it was -0.145; in test [6], 0.067. Also, the values for the composite z-score (in the test with Lefty1; in test [8]) were -0.389 and 1.13, respectively. Further, the results for the z-score in test [7] and in [9] were 0.679 and 0.969 (inactive), respectively.

`[N-]=[N+]=NCc1ccccc1C[C@]1(C(=O)NCCN2CCOCC2)N=C(c2ccc(OCCCO)cc2)O[C@H]1c1ccccc1N=[N+]=[N-]`: the composite z-score in test [1] came to 0.853; in [2], 1.25; in [3] it was 0.669; in test [4], 0.989; in test [5], 0.714; in test [6], 0.0056. Besides, the composite z-score with Lefty1 is -0.209; in test [8] it was 0.976. Further, the z-score is 1.29 in test [7] and -7.78 (inactive) in test [9].

With `CCC(CC)C(O)C1C=CC2C(=O)N(c3ccccc3)C(=O)C2N1Nc1ccc(C#N)cc1` (stereo not given), the composite z-score in test [1] is 1.74; in test [2], 1.27; in [3] it was 0.813; in [4] it was 0.991; in test [5], 0.816; in test [6], -0.177. Further, the composite z-score in the test with Lefty1 turned out to be 0.0695; in test [8] it was 1.21. The figures for the z-score in [7] and in test [9] were -0.111 and -0.27 (inactive), respectively.

For `CC(C)C(=C=CC[C@H](O)c1ccccc1OCCO)C[C@H](O)c1ccccn1`, the composite z-score is 1.93 in [1]; 0.958 in [2]; 0.344 in test [3]; 0.207 in test [4]; 0.476 in [5]; 0.857 in test [6]. Besides, the results for the composite z-score (with Lefty1; in test [8]) were 0.649 and 1.33, respectively. For the same molecule, the z-score is 0.453 in test [7] and -0.88 (inactive) in test [9].

`C=CCC(OC(C)=O)[C@@H]1[C@@H](N(Cc2ccc(-c3ccccc3)cc2)C(=O)Cc2ccc(OC)cc2)c2cc(OCCCO)ccc2N1C(=O)c1ccc2ccccc2n1` (stereo not given in full): the composite z-score was determined as 0.009 in [1]; 0.0656 in test [2]; 0.0569 in test [3]; 0.534 in test [4]; 0.45 in test [5]; 0.635 in [6]. For the same molecule, the composite z-score turned out to be 0.221 with Lefty1 and 0.22 in test [8]. Also, the values for the z-score in test [7] and in test [9] were 1.34 and -0.592 (inactive), respectively.

`COCCOC(=O)N1C(=O)[C@@]2(c3cc(C#CCNC(N)=O)ccc31)[C@H](C(=O)N1CCN(c3ncccn3)CC1)[C@H]1C(=O)O[C@H](c3ccccc3)[C@H](c3ccccc3)N1[C@@H]2c1ccccc1OCCO`: the composite z-score in [1] came to 1.24; in test [2], 1.07; in test [3], 0.261; in [4] it was 0.797; in test [5], 1.37; in test [6], 0.406. In addition, the composite z-score with Lefty1 turned out to be 0.889; in test [8] it was 0.749. Also, the figures for the z-score in test [7] and in [9] were -1.55 and 1.05 (inactive), respectively.

Turning to `NC(=O)NCC#Cc1ccc2c(c1)[C@]1(C(=O)N2)[C@H](C(=O)NC[C@H](O)c2ccccc2)[C@H]2C(=O)O[C@H](c3ccccc3)[C@H](c3ccccc3)N2[C@@H]1c1ccc(O)cc1`, the composite z-score in test [1] was determined as 0.489; in test [2], 1.17; in test [3], 0.58; in test [4] it was 0.673; in test [5], 1.17; in [6], 1.21. For the same molecule, the composite z-score turned out to be 0.595 with Lefty1 and 1.09 in test [8]. Also, the z-score is -2.34 in [7] and -0.0138 (inactive) in test [9].

On to `CCOC(=O)C[C@H]1[C@H](OC(=O)c2ccc(C(=O)c3ccccc3)cc2)[C@@H](NC(=O)C2CCCCC2)c2cc(OCCCO)ccc2N1C(=O)c1ccccc1`, for which the composite z-score in [1] was 0.447; in test [2], 0.881; in [3], 0.211; in test [4], 0.636; in [5], 0.27; in test [6], 0.0816. Also, the composite z-score in the test with Lefty1 turned out to be 0.166; in test [8], 0.203. The z-score in [7] is 2.14; in test [9] it was -0.46 (inactive).

Turning to `C=C(CCCC)/C(=C/C[C@H](OC(C)=O)c1ccc(CO)o1)c1cnc2ccccc2c1`, the composite z-score was 0.867 in test [1]; 1.18 in [2]; -0.0622 in test [3]; 0.713 in test [4]; 1.27 in test [5]; 1.18 in test [6]. Further, the composite z-score was found to be 1.29 with Lefty1 and 1.18 in test [8]. Further, the z-score was -0.566 in test [7] and -1.88 (inactive) in [9].

In the case of `N#Cc1ccc(NN2C(C(O)c3ccc([N+](=O)[O-])cc3)C=CC3C(=O)N(c4ccccc4)C(=O)C32)cc1` (stereo not given), the composite z-score in [1] was 0.728; in [2] it was 1.24; in test [3], 0.943; in test [4], 0.619; in [5] it was 0.717; in test [6] it was -0.0956. In addition, the composite z-score in the test on Lefty1 was -0.269; in [8], 0.998. Further, the values for the z-score in [7] and in test [9] were -0.257 and 0.843 (inactive), respectively.

With `[N-]=[N+]=NCc1ccccc1C[C@@]1(C(=O)NCC(O)CO)N=C(c2ccc(OCCCO)cc2)O[C@@H]1c1ccccc1CN=[N+]=[N-]` (stereo not given in full), the composite z-score in test [1] is -0.0645; in [2] it was 1.23; in test [3], 0.919; in test [4], 0.971; in test [5], 1.28; in [6] it was 1.6. Moreover, the composite z-score was -0.83 with Lefty1 and 0.91 in [8]. Moreover, the z-score is 0.16 in test [7] and 0.782 (inactive) in test [9].

Consider `CO[C@H]1O[C@H](CO)[C@@H](OC(=O)Nc2ccc(Oc3ccccc3)cc2)[C@H](OC(=O)Nc2ccccc2)[C@H]1OC(=O)Nc1ccccc1`, for which the composite z-score came out at 1.88 in test [1]; 1.27 in test [2]; 1.12 in test [3]; 0.985 in [4]; 1.07 in test [5]; 1.61 in [6]. Also, the composite z-score in the test with Lefty1 turned out to be 0.444; in test [8], 1.08. Besides, the z-score in test [7] is -1.69; in [9], -0.923 (inactive).

Turning to `CCOc1cc(C(O)C2C=CC3C(=O)N(c4ccccc4)C(=O)C3N2Nc2ccc([N+](=O)[O-])cc2)ccc1O` (stereo not given), the composite z-score in test [1] was 0.73; in [2] it was 1.06; in test [3], 0.106; in [4] it was 0.0405; in test [5], 0.165; in test [6], 0.0474. In addition, the composite z-score in the test with Lefty1 turned out to be 0.107; in test [8] it was 0.14. Further, the z-score in test [7] is -1.52; in test [9] it was -0.021 (inactive).

For the molecule `COC(=O)[C@@]1(Cc2ccc(OC)cc2)[C@H]2c3cc(C(=O)N4CCCC4)n(CCc4c[nH]c5cc(F)ccc45)c3C[C@H]2CN1C(=O)c1ccccc1`, the composite z-score in test [1] is 1.46; in [2], 1.25; in test [3] it was 0.861; in [4] it was 0.994; in test [5], 1.23; in test [6], 0.303. Besides, the composite z-score in the test with Lefty1 came to 0.0312; in test [8] it was 1.18. For the same molecule, the z-score in [7] was 0.509; in test [9], 0.378 (inactive).
